The full list was thinned out, with hits kept by preference.
Dicer processing: inhibitors of Dicer pre-microRNA processing, primary screen, biochemical, cat-ELCCA, chemiluminescence; cat-ELCCA pre-miR-21 Dicer processing; stronger effect = higher value; AID 1347074, 2019; Endoribonuclease Dicer (Homo sapiens), Q9UPY3; actives 6% (n = 47,000); z-score at 25 µM; in the data active means z-score above about 3, passing the limit was not always enough;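 further: higher signal means more uncleaved substrate so more Dicer inhibition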
Each line names hits and unclear results; the compound was inactive in the other large screens.

Cc1ccc(N2C(=O)c3oc4ccccc4c(=O)c3C2c2ccc(Cl)cc2)nc1 (configuration not stated)	Dicer processing 3.8
CCCCSc1nnc2c(n1)OC(C)=Nc1ccc(Br)cc1-2	none
O=S(=O)(c1ccc(Cl)cc1)n1ccc(-c2ccc(C#Cc3ccccc3)s2)n1	none
Cc1cc(-c2ccccc2)n2ncc(-c3cccc(Br)c3)c2n1	none
Cn1c(=O)c2c3nc4cc(Cl)c(Cl)cc4cc3c(=O)n(C)c2n(C)c1=O	none
CN(C)C(=S)Cc1ccc(Cl)cc1	none
CC1(C)CC(=O)C=C(SCc2c(Cl)cccc2Cl)S1	none
S=c1[nH]nc(NCc2cccs2)s1	none
CCOC(=O)c1ccc(CSc2n[nH]c(C)n2)o1	none
CC(C)c1ccc(NC2(C#N)CCCCC2)cc1	none
CCCn1c(NCc2nc3ccccc3n2C)nc2ccccc21	none
CNc1[nH]c(=S)nc2sc3c(c12)CCCC3	none
Cc1cc(NS(=O)(=O)c2ccc(Nc3nc(-c4c(C)nc5ccccn45)cs3)cc2)no1	Dicer processing 3.48
CCOC(=O)C(O)(NC(=O)c1ccccc1Cl)C(F)(F)F (configuration not stated)	none
CC1=C(C(=O)OC(C)C)C(c2cccc(OCc3ccccc3)c2)n2ncnc2N1 (configuration not stated)	none
CCCc1c(Cc2c(F)cccc2Cl)c(=O)oc2cc(OC(=O)COC)ccc12	Dicer processing 4.4
O=S(=O)(c1ccc(F)cc1)N(Cc1ccco1)CC(O)Cn1c2ccccc2c2ccccc21 (configuration not stated)	none
COc1ccccc1NC(=O)NC1CCS(=O)(=O)C1 (configuration not stated)	none
O=C(O)c1ccccc1NC(C(=O)O)c1ccccc1 (configuration not stated)	Dicer processing 5.5
CCOC(=O)c1c(C)n(-c2ccccc2)c2ccc(OC(C)=O)cc12	none
COc1ccc(-c2c(N)n(-c3ccccc3)c(=O)c3cc([N+](=O)[O-])ccc23)cc1OC	Dicer processing 3.4
COc1ccc(C2CC(=O)C3=C(C2)Nc2ccccc2NC3c2ccc(OC)cc2OC)cc1 (configuration not stated)	Dicer processing 3
CC(=O)Cn1nc2n(c1=O)-c1ccccc1SC2	none
Cc1nn(C)c(C)c1CN(C)C(=O)c1cc2nc(-c3ccc4c(c3)OCO4)cc(C(F)(F)F)n2n1	none
NC(=O)COc1ccc(-c2noc(COc3ccc(Br)cc3)n2)cc1	none
C=CCC(Nc1cccc(C)c1)c1ccco1 (configuration not stated)	none
Cn1c(/C=C/c2ccccc2)[n+](C)c2ccccc21	none
O=C1CC23CCCCCCC2(C1)CC(=O)C3 (configuration not stated)	none
C=CCOC(=O)C1=C(C)NC2=C(C(=O)CC(C)(C)C2)C1c1ccc(OC)c(OC)c1 (configuration not stated)	none
Cc1cc(N)n2nc(C)c(-c3ccc(Cl)cc3)c2n1	none
Cc1cc(C)nc(Sc2ccc(C(F)(F)F)cc2[N+](=O)[O-])n1	none
Cn1ccnc1SCC(=O)Nc1ccc(Br)cn1	none
CCOC(=O)c1c(NC(=O)NS(=O)(=O)c2ccc(C)cc2)sc2c1CCN(C)C2	none
Cc1cc(C)c(C#N)c(Sc2c([N+](=O)[O-])ncn2C)n1	none
O=C(NCc1cccnc1)c1ccc(-c2cccs2)s1	none
COc1ccc(-c2c(C)nn3c(-c4ccccc4)cc(C)nc23)cc1OC	none
Cc1cc(C(F)(F)F)n2nc(-c3cccc(Br)c3)cc2n1	none
CCN(CC)c1ccc(C2CC(=O)C3=C(C2)Nc2ccccc2NC3c2ccco2)cc1 (configuration not stated)	Dicer processing 8.2
CCc1ccc(Oc2coc3cc(OCC(=O)OC(C)CC)ccc3c2=O)cc1 (configuration not stated)	none
CC(C)c1ccc(C2C3CCc4ccccc4C3=NN2CCO)cc1 (configuration not stated)	Dicer processing 3.1
COc1ccc(NC(=O)/C=C/c2ccc(N3CCC(c4ccccc4OC)CC3)c([N+](=O)[O-])c2)c(Cl)c1	none
Cc1ccc2cc3c(=O)n(C)c(=O)n(C)c3nc2c1	none
COc1ccc(Nc2cc(C)nc(N3CCOCC3)n2)cc1	Dicer processing 6.7
CC1=C(C(=O)OC2CCCCC2)C(c2ccccn2)C2=C(CC(c3ccccc3)CC2=O)N1 (configuration not stated)	none
NC(N)=N/N=C/c1ccc(Cl)c(Cl)c1	none
COc1ccc(C2/C(=C(\O)c3ccc(F)cc3)C(=O)C(=O)N2c2ccccn2)cc1OC (configuration not stated)	none
O=C(CCc1nc(-c2ccc(Cl)cc2)no1)NNC(=S)NCC1CCCO1 (configuration not stated)	none
CCOC(=O)c1cnn(-c2ccccc2)c1NC(=O)Nc1ccccc1	Dicer processing 4.1
COc1ccc(-c2ncnn2-c2ccc(Cl)cc2)cc1	none
CC1(C)CC(=O)C=C(SCCS(=O)(=O)c2ccc(Cl)cc2)S1	none
CCCN(CCC#N)C(=S)Nc1ccc(C)c(C)c1	none
Cc1ccc(N2C(=O)SC(Nc3ccccc3C(=O)O)C2=O)cc1C (configuration not stated)	none
O=C1CC(=O)CC(c2ccc(Cl)cc2)C1	none
COCCCn1c2c(c(=O)[nH]c1=O)C(c1ccc(SC)cc1)C1=C(N2)c2ccccc2C1=O (configuration not stated)	none
CCOC(=O)Oc1ccc2c(=O)c(Oc3cc(C)cc(C)c3)coc2c1	none
Cc1c(C)c(C)c(S(=O)(=O)Oc2ccc(Cl)c(Cl)c2)c(C)c1C	none
Oc1ccc(Cl)cc1C1=Nc2ccccc2N=C(c2ccco2)C1	Dicer processing 3
Cc1nc(-c2ccccn2)nc(N2CCN(c3ncnc4scc(-c5ccccc5)c34)CC2)c1Cl	none
CC1CCN(c2ncnc3sc4c(c23)CCC(C)C4)CC1 (configuration not stated)	none
CN(C)c1ccc(C(=O)CC2(O)C(=O)N(Cc3ccc(Cl)cc3)c3ccccc32)cc1 (configuration not stated)	none
CCC(C)OC(=O)C(C)Oc1ccc2c(=O)c(Oc3ccccc3Cl)coc2c1 (configuration not stated)	none
Oc1ccc(Cl)cc1-c1ccnc2cc(-c3ccccc3)nn12	Dicer processing 9.3
Cc1cccc(CSc2nc3ccccc3[nH]2)c1	none
CCNC(=S)Nc1ccc(Cl)cc1Cl	none
COc1ccc(Nc2nc(-c3ccccn3)cs2)c(OC)c1	Dicer processing 5.3
Cc1ccc(Nc2nc(-c3ccccn3)cs2)c(C)c1	none
O=C(COC(=O)CN1C(=O)C(=O)c2ccccc21)NCc1ccco1	none
Clc1ccc(CNc2nc3ccccc3n2CCN2CCCCC2)cc1	Dicer processing 3.2
CN(C)c1ccc(/C=N/NC(=O)CCc2ccc(O)cc2)c(Cl)c1	none
COCc1cc(OC(C)C)nc(-c2cccc(C)c2)n1	none
CCCOC(=O)c1c(NC(=O)Cn2nc([N+](=O)[O-])cc2C)sc2c1CCCC2	Dicer processing 4.3
CC(C)(C)NC(=S)N/N=C/c1ccccc1O	none

Screening data from PubChem BioAssay.
